Each structure is given as a SMILES string. “And” between values parts separate entries of the source, which are not always exact repeats. Equal entries are not always repeated. The campaign covered roughly 350,000 compounds. About 6,000 (1.7%) were called active. Roughly 5% stayed inconclusive and do not appear here. The sample holds actives, similar compounds and a random draw of the others, so the mix is not that of the screen. Rule as the data show it: active = CPE inhibition above about 20% (passing the limit was not always enough); inconclusive = no clear call, values can overlap the other calls; tested in BHK-21 cells. Some compounds were tested as several samples or in several runs, with calls that do not always agree.

A short description of the experiment: protection of cells from dengue 2 killing – plate reader, single concentration, primary screen (AID 651640).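 Also: 0% = median of neutral control wells and 100% = median of positive control wells.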 The following applies: DENV2-infected cells, cytopathic effect rescue, at 9.99 µM, stronger effect = higher value.
Take `COc1cccc(S(=O)(=O)N[C@H]2CC[C@@H](CC(=O)NCc3ccc(F)cc3)O[C@@H]2CO)c1`: the CPE inhibition was 2.23% (inactive).
For `Nc1nc(SCC(=O)Nc2cc(C(F)(F)F)ccc2Cl)[nH]c(=O)c1NC(=O)c1ccco1` the value was -1.74% (inactive); for `COc1ccc(NC(=O)N(C)C[C@H]2OCCCC[C@@H](C)Oc3ccc(NC(=O)c4ccncc4)cc3C(=O)N([C@@H](C)CO)C[C@H]2C)cc1`, 4.05% (inactive); for `C/C=C(\C)C(=O)N1CC2(CC(c3cccc(NC(=O)CCCCC)c3)=NO2)C[C@@H]1C(N)=O` (stereo not given in full), 85.8% (active).
With `COc1ccc(NC(=O)N(C)C[C@H]2Oc3ccc(NS(=O)(=O)c4cccs4)cc3C(=O)N([C@@H](C)CO)C[C@H]2C)cc1` the figure was -6.98% (inactive); with `Cc1noc(C)c1S(=O)(=O)Nc1ccc2c(c1)C(=O)N([C@@H](C)CO)C[C@H](C)[C@H](CN(C)C(=O)Nc1ccc(C(F)(F)F)cc1)O2`, -2.38% (inactive); with `C[C@H]1CN([C@@H](C)CO)C(=O)Cc2cc(NC(=O)Cc3ccccc3)ccc2O[C@@H]1CN(C)Cc1ccc(Cl)c(Cl)c1`, 11.1% (inactive).
With `C[C@@H]1CN([C@H](C)CO)C(=O)c2cccc(NC(=O)NC3CCCCC3)c2O[C@@H]1CN(C)CC1CCCCC1` the figure was -11% (inactive); with `O=C(CN1CCC(NC(=O)Nc2ccccc2)CC1)Nc1cccc([N+](=O)[O-])c1`, -9.16% (inactive); with `C[C@@H]1CN([C@H](C)CO)C(=O)c2cccc(NC(=O)C3CC3)c2O[C@@H]1CN(C)C(=O)Nc1ccccc1`, 8.03% (inactive).
On to `CCCCN1C(=O)C(=O)N(CC(=O)Nc2cccc(C(C)=O)c2)C1=O`, for which the CPE inhibition was -4.58% (inactive).
For `Cc1ccc(S(=O)(=O)Nc2ccc3c(c2)C(=O)N([C@@H](C)CO)C[C@@H](C)[C@@H](CN(C)Cc2ccncc2)O3)cc1` the value was 2.98% (inactive); for `COc1ccc(-c2sc3ccccc3c2-c2ccc(OCCN3CCOCC3)cc2)cc1`, 9.44% (inactive); for `O=C(O)/C=C/c1ccc(OCCCF)cc1`, -4.88% (inactive).
As to `C[C@H](NC(=O)C[C@H]1CC[C@H]2[C@@H](COC[C@H](O)CN2C(=O)Nc2cc(Cl)cc(Cl)c2)O1)c1ccccc1`, the CPE inhibition is -1.1% (inactive).
With `COc1ccc2cc(-c3[nH]ncc3CNCCn3nc(C)cc3C)ccc2c1` the figure was 22.2% (active).
Take `CCC1(CC)NC(=O)N(Cc2nc3ccccc3s2)C1=O`: the CPE inhibition is -2.84% (inactive).
As to `Cc1c(C(=O)NCCCc2ccccc2)cccc1[N+](=O)[O-]`, the CPE inhibition is 4.47% (inactive).
With `COc1ccc(NC(=O)Nc2ccc3c(c2)C(=O)N([C@@H](C)CO)C[C@H](C)[C@@H](CN(C)Cc2ccc4c(c2)OCO4)O3)cc1` the figure was 31.5% (active); with `CN(C)C(=O)c1ccc(-c2ccc(C3[C@H]4CNC[C@@H]3N4C(=O)Nc3cc(F)ccc3F)cc2)cc1` (stereo not given in full), 1.83% (inactive); with `COC(=O)[C@]12CCCCC=C1N(Cc1ccc(Cl)cc1Cl)C(=O)[C@H](CC(=O)NCc1cccc3ccccc13)C2`, -2.75% (inactive).
For `Cc1ccccc1-c1ccc2c(c1)O[C@@H](CN(C)Cc1ccncc1)[C@@H](C)CN([C@H](C)CO)S2(=O)=O` the value was 7.62% (inactive); for `COc1ccccc1CN1CC[C@@H]2[C@@H](CO)Nc3ccc(C#Cc4ccccc4)cc3[C@@H]21`, -32.6% (inactive).
Take `COc1ccccc1-c1sc2ccccc2c1-c1ccc(Br)nc1`: the CPE inhibition was 24.6% (active).
With `COc1ccc(NC(=O)N[C@@H]2CC[C@H](CCn3cc(-c4ccc(OC)cc4)nn3)O[C@@H]2CO)cc1` the figure was 3.46% (inactive); with `C[C@H](CO)N1C[C@H](C)[C@H](CN(C)C)Oc2ncc(C#Cc3ccc(F)cc3)cc2C1=O`, -5.08% (inactive) and 2.36% (inactive); with `Cn1cnc(S(=O)(=O)N2C[C@@H]3N[C@H](C2)C3c2ccc(-c3ccccc3F)cc2)c1` (stereo not given in full), 72.2% (active) and -4.36% (inactive).
For the compound `CCO[C@H]1OC(C(=O)Nc2ccccc2)=C[C@@H](C2CC2)[C@@H]1CCCO`, the CPE inhibition was -12.3% (inactive).
With `CCC(=O)N(C)C[C@@H]1Oc2cc(C#C[C@H](C)O)ccc2S(=O)(=O)N([C@@H](C)CO)C[C@H]1C` the figure was -5.73% (inactive); with `COC(=O)C1[C@H]2SC(C)(C)C(C(=O)OC)N2C(=O)N1Cc1nc2ccccc2s1` (stereo not given in full), 38.1% (active); with `COC(=O)N1Cc2ccnnc2CC1c1ccccc1Br` (stereo not given), -2.73% (inactive).
On to `C[C@@H]1CN([C@H](C)CO)C(=O)c2cc(NS(=O)(=O)c3cccs3)ccc2O[C@@H](C)CCCCO[C@@H]1CN(C)S(=O)(=O)c1cccs1`, for which the CPE inhibition was -4.08% (inactive).
For `CC(=O)N1[C@H](CO)[C@@H](c2ccc(-c3ccccc3)cc2)[C@H]1CNC(=O)C1CC1` the value was -7.62% (inactive); for `COCCNC(=O)C[C@H]1CC[C@@H]2[C@H](COc3ccc(NC(=O)Nc4cccc(F)c4)cc3C(=O)N2C)O1`, -0.175% (inactive); for `COc1ccc(OC)c(/C(C)=N\NC(=O)c2cc3cc(Cl)ccc3n2C)c1`, 69.2% (active).
With `CCCNC(=O)C[C@H]1C[C@@H]2c3cc(NC(=O)COC)ccc3O[C@@H]2[C@@H](CO)O1` the figure was -2.37% (inactive); with `C[C@H](CO)N1C[C@H](C)[C@H](CN(C)C)Oc2ccc(NC(=O)Cc3ccccc3)cc2CC1=O`, 9.5% (inactive); with `COc1ccccc1S(=O)(=O)N[C@@H]1C=C[C@H](CC(=O)NCc2cccc(F)c2)O[C@H]1CO`, 41.8% (active).
With `CN(C)CCCNC(=O)C[C@@H]1C=C[C@H](NC(=O)c2ccccc2F)[C@H](CO)O1` the figure was -4.33% (inactive); with `C[C@@H]1CN([C@@H](C)CO)C(=O)c2cc(N(C)C)ccc2O[C@H]1CN(C)Cc1ccc(C(F)(F)F)cc1`, 2.48% (inactive); with `O=C(C[C@@H]1C=C[C@@H](NS(=O)(=O)c2ccc(F)cc2)[C@@H](CO)O1)NCCN1CCCCC1`, -0.229% (inactive).
As for `CC(=O)N1[C@H](CN(C)S(=O)(=O)c2ccccc2)[C@H](c2ccccc2)[C@@H]1CO`, the CPE inhibition was 15.4% (inactive).
With `COc1ccc(S(=O)(=O)N2C[C@H]3CON(C)[C@H]3C[C@H]2c2cccc(Br)c2)cc1`, the CPE inhibition was -6.66% (inactive).
For `CC(C)NC(=O)N(C)C[C@@H]1OCCCC[C@@H](C)Oc2ccc(NC(=O)c3ccccc3)cc2C(=O)N([C@@H](C)CO)C[C@H]1C` the value was 3.29% (inactive); for `COc1ccccc1C(=O)Nc1ccc2c(c1)OC[C@@H](C)NC[C@H](C)[C@@H](OC)CN(C)C2=O`, -3.53% (inactive).

The record behind these values is PubChem BioAssay AID651640 (Broad Institute, 2012).
